Bioassay records (PubChem)
Most compounds without a hit are left out; they make up all but 1.6% or so of the library.
SSB-PriA inh: inhibitors of Klebsiella pneumoniae PriA binding to SSB C-terminal tail; AlphaScreen SSBct-PriA binding, biotinylated peptide; inhibition, % at 33 µM; AID 1272365; hit rate 0.6% among 430,000; in the data active = inhibition mostly above about 37%, no sharp cut-off; inactive = mostly below about 20%;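 also: plate controls were negative control peptide for no effect and reference peptide for full effect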
PrP UTR inh: suppresses PrP 5' UTR mRNA reporter expression; cell-based PrP 5' UTR mRNA reporter, plate reader; inhibition, % (no concentration beside the values); hit rate 0.35% among 340,000; AID 488862; in the data active = inhibition above about 52%; also: 0 = median of the neutral control wells
BH1578 lux ind: induces V. cholerae light production without autoinducers. V. cholerae BH1578 lux reporter, luminescence, 6 h. activation, % at 18.7 µM. hit rate 0.16% among 350,000; in the data active = activation mostly above about 9.7%, no sharp cut-off
3CLpro inhibitor: SARS-CoV 3CLpro protease inhibition; hit rate 0.14% among 290,000; inhibition, % at 6 µM; P0C6X7; recombinant SARS-CoV 3CLpro, quenched FRET peptide cleavage; in the data active = inhibition above about 12%
PrPC surface inh: reduces human prion protein on the cell surface; cell surface PrPC, TR-FRET read-out; inhibition, % at 13.8 µM; P04156; hit rate 0.43% among 370,000; in the data active = inhibition above about 24%; also: 0% = median of the test wells and 100% = reference compound wells
PfHsp40 rescue: rescue of PfHsp40-mediated yeast toxicity | hit rate 0.68% among 340,000 | AID 504582 | S. cerevisiae expressing PfHsp40, growth rescue, ATP luminescence | growth rescue, % at 12.5 µM; in the data active = growth rescue above about 28%, passing the limit was not always enough;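 also: yeast W303a lacking pdr1 and pdr3 grown in galactose medium; growth measured after three days at 30 °C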
Numbers without * were called inactive; i = inactive; . = no result shown.

SMILES	SSB-PriA inh	PrP UTR inh	BH1578 lux ind	3CLpro inhibitor	PrPC surface inh	PfHsp40 rescue
O=C(Cc1cccc2ccccc12)NCCN1CCN(c2ccccc2)CC1	0	.	.	.	.	.
COC(=O)c1cc(=O)c2cc(OC)ccc2[nH]1	-13	.	.	.	.	.
Cc1ccccc1Cn1nc(C)c(NC(=O)c2cc(CC(C)C)on2)c1C	4	-12	i	-1	7	0
Cc1cc(=O)oc2cc(NC(=O)c3cc(F)ccc3F)ccc12	-6	-91	i	.	-1	0
O=S(c1ccccc1O)S(=O)c1ccccc1O (configuration not stated)	4	-21	.	.	4	144*
C[C@@H](C(=O)Nc1nc(-c2ccccn2)cs1)N1C(=O)C2CCCCC2C1=O (some centres not stated)	81*	-19	-1	5	1	0
CC1CC(C)CN(C(=O)C2CCC(CNc3c(N4CCCCC4)c(=O)c3=O)CC2)C1 (configuration not stated)	-4	-17	-2	2	-4	53*
CCC1CCCCN1S(=O)(=O)c1ccc(C(=O)Nc2nnc(-c3cccs3)o2)cc1 (configuration not stated)	2	24	-7	3	.	60*
O=C(Nc1c(C(=O)c2ccc3c(c2)OCCO3)oc2ccccc12)c1ccco1	-26	.	.	.	.	.
Oc1cccc(C=NNC(=S)NCCN2CCOCC2)c1O	58*	.	.	.	.	.
CCCn1nc(C(=O)N2CCN(S(=O)(=O)c3ccc(C)c(C)c3)CC2)c2ccccc2c1=O	6	-3	i	.	-7	69*
Cc1cccc(CS(=O)(=O)NCCSC2CCOCC2)c1	0	.	.	.	.	.
Cc1cc(NCc2ccccn2)n2nc(C)c(-c3ccc(Cl)cc3)c2n1	-25	-17	7	-1	-7	8
O=C(O)c1ccccc1NC(=S)NC(=O)c1sc2ccccc2c1Cl	-9	-20	0	2	26*	0
Cc1csc2nc(O)c(C(=O)NC3CCCCC3)c(=O)n12	-9	1	-1	.	-1	165*
O=C(COC(=O)c1ccc([N+](=O)[O-])o1)NC1CCCCC1	1	-16	i	.	-18	213*
COc1ccc(-n2ccnc2SCC(=O)Nc2cc(C)ccc2C)c(OC)c1	39*	.	.	.	.	.
Cc1cc(C)c(NC(=O)CCCn2nc(-c3ccc(F)cc3)ccc2=O)c(C)c1	-11	.	.	.	.	.
CC(C)(C)SC1CCN(C(=O)CCc2ccc(OCc3ccccc3)cc2)C1 (configuration not stated)	-9	.	.	.	.	.
Cc1oc(-c2ccc(Cl)cc2[N+](=O)[O-])cc1C(=O)Nc1cccc(F)c1	35*	.	.	.	.	.
CC(Oc1ccccc1)C(=O)N(CCC1=CCCCC1)c1c(N)n(Cc2ccccc2)c(=O)[nH]c1=O (configuration not stated)	-10	12	23*	6	4	0
COCC(C)(O)CNS(=O)(=O)c1cnn(C)c1 (configuration not stated)	-11	.	.	.	.	.
CC(C)C[C@H](NC(=O)c1[nH]cnc1C(=O)N[C@@H](Cc1ccccc1)C(=O)OC(C)(C)C)C(=O)OCc1ccccc1	-25	-5	i	3	17	-2
O=C(Nc1cc(-n2cncn2)ncn1)C1CCN(c2cc(-n3cccn3)ncn2)CC1	-26	.	.	.	.	.
CCOCCn1c(=NC(=O)c2ccn(C)n2)sc2cc(C(=O)OCC)ccc21	-5	.	.	.	.	.
SMILES	SSB-PriA inh	PrP UTR inh	BH1578 lux ind	3CLpro inhibitor	PrPC surface inh	PfHsp40 rescue
COc1ccc(C)cc1NC(=O)C(=O)NCC(c1ccc2c(c1)CCN2C)N(C)C (configuration not stated)	53*	.	.	.	.	.
Cn1ccc(=O)[nH]c1=O	-5	.	.	.	.	.
Cc1ccc(CNC(=O)c2ccc(N3CCc4ccccc43)c([N+](=O)[O-])c2)cc1	66*	-32	0	1	-13	7
Clc1ccc(OCc2nc(-c3ccncc3)no2)c(Br)c1	-18	-88	0	3	7	597*
N#C/C(=C\c1ccc2c(c1)OCO2)C(=O)NCc1ccco1	-4	-23	0	-1	2	53*
CCN1C(=O)/C(=C/c2c(C)c(C#N)c(=O)n(C)c2N2CCN(c3ccc(F)cc3)CC2)SC1=S	9	.	.	.	.	.
Cc1ccc(-c2csc(NC(=O)CSc3nc4ccccc4c(=O)n3CCCN(C)C)n2)cc1	55*	-6	.	3	-2	2
Cc1cc(Nc2ccc(Cl)cc2)nc(-c2ccccc2O)n1	5	-1	1	-2	-2	72*
O=C(Nc1cccs1)N1CCOC(c2cc(Cl)cc(Cl)c2)C1 (configuration not stated)	14	.	.	.	.	.
Cc1cc(C)c(C)c(OCCCOc2cccc3cccnc23)c1	-5	-27	0	-4	2	93*
O=C(N/N=C/c1c(O)n(-c2ccc(Cl)cn2)c(=O)c2ccccc12)C1CC1	.	-13	-2	0	-3	-2
COc1ccc(-c2noc(CCC(=O)N3CCN(c4cccc(OC)c4)CC3)n2)cc1	7	-29	-1	.	-4	2
CC(C)(C)c1cc(C(c2ccc(Cl)cc2)N2CCN(Cc3ccccc3)CC2)cc(C(C)(C)C)c1O (configuration not stated)	1	.	.	.	.	.
CCn1ccc(C(=O)Nc2cccc(-c3nc4ccccc4s3)c2)n1	-6	.	.	.	.	.
COc1ccccc1N1COc2ccc3c(=O)c(-c4ccccc4)coc3c2C1	32*	.	.	.	.	.
Cc1ccc(C)c(S(=O)(=O)NCCc2cc(C)no2)c1	-10	.	.	.	.	.
Cc1nc(-c2ncccn2)sc1C(=O)O	-13	.	.	.	.	.
Cc1ccc(C(=O)N/C(=C\c2ccco2)C(=O)NCCCn2ccnc2)cc1C	86*	-11	i	2	0	0
CCN1C=CC=C/C1=C(/C#N)c1nc(-c2ccccc2)cs1	108*	.	.	.	.	.
CCCCCCCN1N=C(C)C(C(=O)c2ccccc2)C1=O (configuration not stated)	-11	-9	i	-2	-4	381*
Cc1ccc(NC(=O)c2cccc(S(=O)(=O)N(C)C3CCCCC3)c2)nc1	-9	-25	-2	.	0	50*
O=Nc1cc(CN2CCOCC2)c(O)c2ncccc12	28	.	.	.	.	.
O=C(/C=C/c1ccc(S(=O)(=O)N2CCOCC2)cc1)NC(=S)Nc1ccc(N2CCOCC2)cc1	-4	-12	0	4	4	46*
COc1ccc(C2CC(c3ccccc3)=NN2c2ccc(S(N)(=O)=O)cc2)cc1OC (configuration not stated)	-27	-20	i	6	-2	2
COc1ccc(CC(=O)Nc2ccc3c(c2)CCC(=O)N3C)cc1	-6	.	.	.	.	.
SMILES	SSB-PriA inh	PrP UTR inh	BH1578 lux ind	3CLpro inhibitor	PrPC surface inh	PfHsp40 rescue
Cc1ccccc1-c1ccc(N2CCC(C(=O)N3CCOCC3)CC2)nn1	-9	.	.	.	.	.
COC(=O)c1ccc(NC(=O)C(=O)NCC2(c3cccs3)CCOCC2)cc1	1	.	.	.	.	.
O=C(Cn1cncn1)NN=Cc1cc([N+](=O)[O-])ccc1O	40*	.	.	.	.	.
O=C(NCCOc1ccc(-c2ccccn2)nn1)c1ccco1	116*	.	.	.	.	.
Cc1cc(NC(=O)c2ccccc2S(C)(=O)=O)n(-c2nc3c(F)cccc3s2)n1	-3	.	.	.	.	.
O=C(Nc1ccccc1)Nc1nc(C(=O)NCCc2c[nH]c3ccccc23)cs1	41*	.	.	.	.	.
